Compound activity from PubChem BioAssay.
Compounds with a hit are over-represented: about 6.8% of the library has one in this group of screens.
Spn DPM-DC inh = blocks S. pneumoniae diphosphomevalonate decarboxylase; calls only at 10 µM; actives 0.49% (n = 65,000); AID 556; purified DPM-DC, PK/LDH coupled NADH fluorescence;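 active = the 320 compounds with the highest percent inhibition in the single-dose primary screen, excluding strongly autofluorescent ones, cut at about 32% in these data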;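 also: kinetic rate of NADH fluorescence loss reporting ADP formed by the decarboxylase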
PMK inhibit = inhibitors of Streptococcus pneumoniae phosphomevalonate kinase; purified PMK, PK/LDH-coupled NADH absorbance 340 nm; inhibition, % at 10 µM; actives 0.49% (n = 65,000); AID 539;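 active = top-ranked compounds by inhibition in the single 10 µM screen, taking a fixed number of the strongest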;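 also: 0% = full reaction with DMSO carrier and 100% = background rate without enzyme reaction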
Autofluor 339 = intrinsic fluorescence of library compounds, ex339/em460 – biochemical, MLSMR library, data from DPM-DC assay, artefact control, profiling panel; compound autofluorescence, ex339/em460 nm, NADH buffer; stronger effect = higher value; 1 = no-compound wells, NADH background; fluorescence fold increase at 10 µM; actives 5.5% (n = 65,000); AID 709;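 active = at 10 µM, mean starting fluorescence two-fold or more over control wells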;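 also: signal is the first read of a kinetic run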
NADH enzymes = inhibition of NAD/NADH coupling enzymes, library profiling; coupled PK/LDH NADH assays, four targets; IC50, µM (top dose mostly 10 µM), without a hit: at the highest dose inhibition; actives 0.02% (n = 65,000);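 active = single-dose screening hits from any of four coupled enzyme assays that gave an IC50 when retested across doses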;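 also: the DPM-DC format reads NADH fluorescence rather than 340 nm absorbance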
MK inhibit = inhibitors of Streptococcus pneumoniae mevalonate kinase | purified MK, PK/LDH-coupled NADH absorbance 340 nm | inhibition, % at 10 µM | actives 0.48% (n = 65,000);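 active = ranked among the strongest by inhibition in the single 10 µM screen, a fixed top-ranked set picked for dose follow-up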
Abs 340nm = compound absorbs light at 340 nm. compound absorbance at 340 nm, fold over control. fold change at 10 µM. 65,000 tested, under 10 active. AID 708;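 active = at 10 µM dose, initial 340 nm absorbance at least 2 fold that of control wells; inactive = change under 2 fold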;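 also: initial absorbance extrapolated from kinetic A340 decline of NADH oxidation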
* = called active by the depositor.

How did CC(C)C(=O)Nc1cc2c(cc1C(=O)c1ccccc1)OCCO2 do in these assays?
Spn DPM-DC inh: inactive; PMK inhibit: 3.0; Autofluor 339: 1.14; NADH enzymes: 4.0%; MK inhibit: 8.0; Abs 340nm: 0.99

How did COc1ccc(NC(=O)c2oc3ccccc3c2NC(=O)C2CC2)cc1 do in these assays?
Spn DPM-DC inh: inactive; PMK inhibit: 7.0; Autofluor 339: 1.35; NADH enzymes: 5.0%; MK inhibit: 0.0; Abs 340nm: 1.07

What do the screens show for `COc1ccc(NC(=O)c2cnc3sccn3c2=O)cc1`?
Spn DPM-DC inh: inactive; PMK inhibit: 15.0; Autofluor 339: 0.95; NADH enzymes: 7.0%; MK inhibit: 4.0; Abs 340nm: 1.19

What do the screens show for `CCOc1ccc2cc(C#N)c(SCC(=O)N3CCCC3)nc2c1`?
Spn DPM-DC inh: inactive; PMK inhibit: 9.0; Autofluor 339: 2.15*; NADH enzymes: 8.0%; MK inhibit: 13.0; Abs 340nm: 1.03

Results for CCCc1nnc(NC(=O)c2c(O)c3cccc4c3n(c2=O)CCC4)s1 ?
Spn DPM-DC inh: inactive; PMK inhibit: 12.0; Autofluor 339: 2.82*; NADH enzymes: 10.0%; MK inhibit: 10.0; Abs 340nm: 1.03

How did Cc1ccc2nc(-c3ccc4c(c3)OCCO4)cc(C(=O)O)c2c1 do in these assays?
Spn DPM-DC inh: inactive; PMK inhibit: 0.0; Autofluor 339: 1.2; NADH enzymes: 2.0%; MK inhibit: 0.0; Abs 340nm: 1.03

Results for COc1ccc(CNC(=O)CN(C(=O)c2cc3sccc3n2C)C2CCCC2)cc1 ?
Spn DPM-DC inh: inactive; PMK inhibit: 7.0; Autofluor 339: 1.09; NADH enzymes: 6.0%; MK inhibit: 10.0; Abs 340nm: 1.03

How did COc1ccc(C(c2nnnn2Cc2ccc(F)cc2)N2CCN(c3ccccc3)CC2)cc1 (centres undefined) do in these assays?
Spn DPM-DC inh: inactive; PMK inhibit: 15.0; Autofluor 339: 1.08; NADH enzymes: 8.0%; MK inhibit: 8.0; Abs 340nm: 0.97

How did CCn1cc(C(C)NC(=O)COc2ccc(Cl)cc2C)c(C)n1 (centres undefined) do in these assays?
Spn DPM-DC inh: inactive; PMK inhibit: 9.0; Autofluor 339: 1.03; NADH enzymes: 11.0%; MK inhibit: 7.0; Abs 340nm: 0.99

Results for Cn1nc(-c2ccc(OCC(=O)NCC3CCCO3)cc2)c2ccccc2c1=O (centres undefined) ?
Spn DPM-DC inh: inactive; PMK inhibit: 6.0; Autofluor 339: 1.19; NADH enzymes: 3.0%; MK inhibit: 3.0; Abs 340nm: 1.08

How did CCCNC(=O)c1c(N)n(-c2cc(OC)cc(OC)c2)c2nc3ccccc3nc12 do in these assays?
PMK inhibit: 17.0; Autofluor 339: 2.47*; NADH enzymes: 4.0%; MK inhibit: 2.0; Abs 340nm: 1

What do the screens show for `O=c1c2[nH]c3cccc(Cl)c3c2ncn1CCN1CCCCC1`?
Spn DPM-DC inh: inactive; PMK inhibit: 4.0; Autofluor 339: 1.62; NADH enzymes: 4.0%; MK inhibit: 9.0; Abs 340nm: 1.02

How did O=C(c1ccc(CNc2c(N3CCCC3)c(=O)c2=O)cc1)N1CCc2ccccc2C1 do in these assays?
Spn DPM-DC inh: inactive; PMK inhibit: 2.0; Autofluor 339: 1.03; NADH enzymes: 3.0%; MK inhibit: 6.0; Abs 340nm: 1.01

What do the screens show for `COc1ccc2[nH]c(=O)c(CN(C)C(=O)COc3ccccc3)cc2c1`?
PMK inhibit: 18.0; Autofluor 339: 3.35*; NADH enzymes: 15.0%; MK inhibit: 11.0; Abs 340nm: 1.04

What do the screens show for `COC(=O)c1sc(NC(=O)c2cnccn2)c(C(=O)OC)c1C`?
Spn DPM-DC inh: inactive; PMK inhibit: 12.0; Autofluor 339: 1.41; NADH enzymes: 6.0%; MK inhibit: 6.0; Abs 340nm: 1.11

Results for Cc1cc(C)c(C#N)c(N2CCCC2)n1 ?
PMK inhibit: 4.0; Autofluor 339: 3.62*; NADH enzymes: 10.0%; MK inhibit: 15.0; Abs 340nm: 1.09

Results for COc1ccccc1-c1cc(C2CC2)nc(N)c1C#N ?
PMK inhibit: 7.0; Autofluor 339: 2.13*; NADH enzymes: 7.0%; MK inhibit: 6.0; Abs 340nm: 1.07

How did CC(C)Cc1nc2oc3c(NCc4cccnc4)ncnc3c2c2c1CCC2 do in these assays?
Spn DPM-DC inh: inactive; PMK inhibit: 16.0; Autofluor 339: 2.59*; NADH enzymes: 19.0%; MK inhibit: 11.0; Abs 340nm: 1.02

Results for COc1ccc(C(=O)N2CCC(C(=O)Nc3ccc(OC)c(OC)c3)CC2)cc1 ?
Spn DPM-DC inh: inactive; PMK inhibit: 5.0; Autofluor 339: 1.11; NADH enzymes: 3.0%; MK inhibit: 4.0; Abs 340nm: 1.01

What do the screens show for `Cc1cccc(C)c1OCCCCc1c(C)n[nH]c1C`?
Spn DPM-DC inh: inactive; PMK inhibit: 0.0; Autofluor 339: 1.15; NADH enzymes: 4.0%; MK inhibit: 12.0; Abs 340nm: 1.01

Results for CCOC(=O)c1c(NC(=O)c2cc(C3CC3)on2)sc(C(C)=O)c1C ?
Spn DPM-DC inh: inactive; PMK inhibit: 0.0; Autofluor 339: 1.16; NADH enzymes: 0.0%; MK inhibit: 0.0; Abs 340nm: 1.08

What do the screens show for `C/C(NCCN1CCOCC1)=C(\C#N)C(N)=O`?
Spn DPM-DC inh: inactive; PMK inhibit: 11.0; Autofluor 339: 1.12; NADH enzymes: 4.0%; MK inhibit: 0.0; Abs 340nm: 1.04

What do the screens show for `N#Cc1c(C(F)(F)F)cc(-c2ccco2)nc1SCc1ccncc1`?
Spn DPM-DC inh: active; PMK inhibit: 7.0; Autofluor 339: 2.57*; NADH enzymes: 18.0%; MK inhibit: 8.0; Abs 340nm: 1.07

What do the screens show for `CCc1cc2c(CN3CCN(C)CC3)cc(=O)oc2cc1O`?
PMK inhibit: 6.0; Autofluor 339: 3.75*; NADH enzymes: 8.0%; MK inhibit: 9.0; Abs 340nm: 1.05

Results for COc1cccc(OCC(=O)Nc2c(C(=O)Nc3ccc(OC)cc3OC)oc3ccccc23)c1 ?
PMK inhibit: 13.0; Autofluor 339: 5.04*; NADH enzymes: 7.0%; MK inhibit: 0.0; Abs 340nm: 1.1

Results for CN(C(=O)C1CCOC1)c1nnc(-c2ccccn2)s1 (centres undefined) ?
Spn DPM-DC inh: inactive; PMK inhibit: 0.0; Autofluor 339: 1.16; NADH enzymes: 2.0%; MK inhibit: 0.0; Abs 340nm: 1.05

What do the screens show for `CCN(CC)c1ccc2c(c1)oc(=O)c1c(Cl)cc(=O)oc12`?
Spn DPM-DC inh: inactive; PMK inhibit: 1.0; Autofluor 339: 1.74; NADH enzymes: 9.0%; MK inhibit: 8.0; Abs 340nm: 1.05

How did COc1cccc(-c2nnc(SCC(=O)Nc3ccc(OC)c(OC)c3)n2N)c1 do in these assays?
Spn DPM-DC inh: inactive; PMK inhibit: 0.0; Autofluor 339: 1.14; NADH enzymes: 0.0%; MK inhibit: 1.0; Abs 340nm: 1.05

What do the screens show for `Fc1cccc(Nc2ncnc3c2cnn3-c2ccccc2)c1`?
Spn DPM-DC inh: inactive; PMK inhibit: 6.0; Autofluor 339: 1.53; NADH enzymes: 3.0%; MK inhibit: 6.0; Abs 340nm: 1.02
